# From PubChem BioAssay
# Vaccinia mCherry – inhibitors of vaccinia virus infection (mCherry reporter signal) | Vaccinia virus mCherry reporter infection, fluorescence | Potency, µM (series often up to 36.5 µM), hits mostly inhibitors | hit rate 0.63% among 310,000 | AID 720579; calls by dose curve; tested in A549 cells; further: nearly all actives have a fitted effect of over 35% in size
# HCV inhibitor – blocks hepatitis C virus. Huh7.5.1 HCVcc-Cre infection, luciferase reporter, 44 h. Potency, µM (highest dose often 41.8 µM), hits mostly inhibitors. hit rate 3.4% among 340,000; active means well fitted inhibition curve with a large enough effect; inconclusive means small, poorly fitted or top-dose-only effect, or another doubt; inactive means no such curve, though single readings can be large or run the other way
#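 1,000 cells/well; 4 h culture; + compound; + HCVcc-Cre (~0.5 moi); 44 h; luciferase substrate, RT 15 min; read 15 sec.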
# Vaccinia Venus – vaccinia inhibition (Venus reporter); Vaccinia virus Venus reporter expression, fluorescence; Potency, µM (top dose mostly 36.5 µM), most hits filed as inhibitors; hit rate 0.46% among 330,000; AID 720580; calls by dose curve; tested in A549 cells; further: nearly all actives have a fitted effect of over 30% in size
# FMDV inh – antivirals against foot and mouth disease virus. Potency, µM (doses to about 57.9 µM), actives largely listed as inhibitors. hit rate 1.2% among 410,000. FMDV antiviral cell-based qHTS. AID 1159524; calls by dose curve; tested in HEK293T cells; further: read-out not given here; nearly all actives have a fitted effect of over 45% in size
# HCMV inh – blocks human cytomegalovirus replication. activity change, negative = inhibition, % at 57.5 µM. hit rate 4.5% among 410,000. HFF cells, HCMV-luciferase reporter, 72 h; active compounds read low. AID 1259415; in the data active means activity change below about -60%; inconclusive means no clear call, values can overlap the other calls; inactive means above about -39%
#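 Two-dose cell screen: HFF monolayers treated with compounds and infected with luciferase-expressing HCMV at 1 PFU/cell, 72 h at 37C, then lysed for luciferase measurement.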
# Hits are given with their value; . = inactive; ? = inconclusive; / = not tested or not shown; + = active, no number; [ ] = another dose, or the depositor's remark. Sampled rows, rich in hits. Any-hit rate of the full collection: about 7.3%.
SMILES,Vaccinia mCherry,HCV inhibitor,Vaccinia Venus,FMDV inh,HCMV inh
Cc1ccc(CCNS(=O)(=O)c2cc(-c3cc(C)no3)ccc2C)cc1,.,/,.,.,.
CCOc1ccc(NC(=O)c2ccc(NC(=O)c3ccc(CN4CCOCC4)cc3)cc2)cc1,/,?,/,.,?
O=C(O)c1cccc(Br)c1,.,0.794µM,.,.,.
CC(=O)/C(C#N)=C1\NC(=O)C(Cc2ccc(C)c(Cl)c2)S1 (configuration not stated),.[7.34 µM],.,.[7.34 µM],.,-92
Cc1cc(C(F)F)n2nc(C(=O)Nc3ccc(F)c(Cl)c3)nc2n1,.,/,.,.,?
COc1ccc(C(=O)NC2CCN(C(=O)NCc3ccccc3)CC2)cc1,.,.,.,.,.
Cc1ccc(N2CC(C(=O)N3CCCCC3)CC2=O)cc1C (configuration not stated),/,.,/,.,-61
CC(C)C(NC(=O)C(C(C)C)N(C)C)C(=O)N(C)C(C(=O)N1CCCC1C(=O)N1CCCC1C(=O)NCc1ccccc1)C(C)C (configuration not stated),?,.,?,.,-86
Cc1nc2c(C(=O)NC(C)c3ccccc3)cnn2c(C)c1Cc1ccccc1 (configuration not stated),.,/,?,?,-86
O=Nc1c(-c2c(O)[nH]c3cc(Br)ccc23)[nH]c2ccccc12,?,5.62µM,.,.,-68.0
COc1ccc2sc(N(CCN(C)C)C(=O)/C=C/c3cccs3)nc2c1,/,16µM,/,?,-76
CCOC(=O)C1CCN(C(c2cccnc2)c2c(NC(=O)c3ccco3)sc(C)c2C)CC1 (configuration not stated),?,6.31µM,?,25.1µM,-97.3
CC(C)N(Cc1ccccc1)C(=O)CN1C(=O)COc2ccc(S(=O)(=O)N3CCCCCC3)cc21,.,?,.,.,-81
COc1ccc(OC)c(NC(=O)COC(=O)/C=C/c2c(C)nn(C3CCS(=O)(=O)C3)c2Cl)c1 (configuration not stated),/,.,.,.,.
CCOc1ccc(/C=C2\CCC(C3CCCC3)C2=O)cc1 (configuration not stated),.,.,.,.,.
COc1ccc(CCNc2oc(Cc3cccc4ccccc34)nc2C#N)cc1OC,/,7.94µM,?,28.2µM,.
Cc1nn(CC(=O)N2CCCC2)c(=O)c2cc3cc(F)ccc3n12,/,.,/,.,?
CCC(C)CCN1C(Nc2ccccc2)=NC[C@@H]1CC(C)C (some centres not stated),.,.,.,.,.
CCOc1ccc(C2=Nn3c(CC)nnc3SC2)cc1,/,.,/,.,.
COC(=O)Cn1c(=NC(=O)c2nc3ccccc3s2)sc2cc(S(N)(=O)=O)ccc21,.,?,.,.,-88.6
N=C(N)SCc1cn(-c2ccccc2)nc1-c1ccc(Br)cc1,11µM,?,?,20µM,-87
CSCC[C@H](NC(=O)c1ccc2c(c1)OCO2)c1nnc2ccccn12,.,.,.,.,.
CCOC(=O)c1c(N)sc2c1CCC(C)C2 (configuration not stated),/,.,.,.,?
Cc1cc(OCc2nc3ccccc3s2)ccc1N,?,.,.,.,.
CC(=O)N1CN(C2CC(C)(C)NC(C)(C)C2)Cc2c1sc1c2CCCC1,.,?,.,.,-62.7
SMILES,Vaccinia mCherry,HCV inhibitor,Vaccinia Venus,FMDV inh,HCMV inh
CCCC(=O)N1CCCC(c2cc(C(=O)Nc3ccccc3)no2)C1 (configuration not stated),.,/,.,20µM,?
CCOc1ccc(NC(=O)CN2C(=O)CSc3ccc(S(=O)(=O)N4CCCC4)cc32)cc1,/,?,/,.,+
CCOCC(O)CNc1ccccc1 (configuration not stated),.,.,.,.,?
COc1ccc(/C=C/C(=O)NCC2Cc3cccc(-c4nc(C)cnc4C)c3O2)cc1OC (configuration not stated),.,/,.,.,/
COc1cccc(CNS(=O)(=O)c2ccc3c(c2)oc(=O)n3C)c1,.,/,.,.,.
O=C(CNC(=O)N1CC(=O)Nc2ccccc21)Nc1cccc(F)c1,/,.,/,.,?
O=[N+]([O-])/C=C/c1cn(Cc2ccc(F)cc2)c2ccccc12,?,8.9µM,.,?,?
N/C(=N\OC(=O)c1ccccc1Cl)c1ccncc1,.,?,.,.,-99
CCOC(=O)N1CCC(NC(=O)c2cnn(-c3ccc(F)cc3F)c2C2CCN(C(=O)OC(C)(C)C)CC2)CC1,.,/,.,.,+
COc1ccc(-c2nc(S(=O)(=O)c3ccc(Cl)cc3)c(N3CCCCCC3)o2)cc1,.,/,.,.,.
Cc1ccc(Oc2nnc(-c3cccs3)c3ccccc23)cc1C,.,.,?,?,-62
CCOC(=O)[C@]12Cc3cc(Cl)ccc3[C@H]1N(C1CCCCC1)C(=O)c1ccccc12,?,/,?,4.5µM,/
O=[N+]([O-])C1C(c2ccccc2)C12c1ccccc1-c1ccccc12 (configuration not stated),?,/,?,14µM,/
COc1ccc(-c2[nH]ncc2CN(C)CCCN2CCOCC2)cc1F,.,.,.,.,.
O=C(CN1CCN(Cc2ccc3c(c2)OCO3)CC1)Nc1cc(S(=O)(=O)N2CCCC2)ccc1Cl,.,6.3µM,.,?,?
CCOc1ccc(NC(=O)Cc2coc3ccc(C)cc23)cc1,.,/,.,.,.
COc1ccc(CNC(=O)c2cnn(-c3ccc(C)cc3)c2-n2cccc2)cc1OC,?,/,?,?,.
COc1ccc(C(=O)/C=C/c2cn(CC(O)CN3CCc4ccccc43)c3ccccc23)cc1OC (configuration not stated),?,/,.,?,-63.7
N#CC(C#N)c1ccnc2ccccc12,.,/,.,.,-78.1
C=CCN(C(=O)CC(NC(C)=O)c1ccccc1)c1nc(-c2ccc(S(C)(=O)=O)cc2)cs1 (configuration not stated),?,?,.,.,.
CN(C)CCCn1c(NC(=O)C2CCCCC2)nc2ccccc21,.,?,.,/,?
Cc1cccc(N2CCN(C(=O)c3ccc4c(c3)OCCO4)CC2C)c1 (configuration not stated),.,.,.,.,.
C[C@@H]1CN([C@@H](C)CO)C(=O)c2cc(Br)cnc2O[C@@H]1CN(C)C(=O)CN(C)C,.,/,.,.,.
C=C[C@@H]1c2cc(C)ccc2N(S(=O)(=O)c2ccc(C)cc2)[C@H](c2ccc(C(C)(F)F)cc2)C1(C#N)C#N,.,/,.,/,/
CN(CC(=O)NC1CCCCCCC1)S(=O)(=O)c1cccc2cccnc12,.,.,.,.,-62.3
O=C(Nc1cccc(-c2nnc(-c3ccccc3)o2)c1)C1CC1,.,14µM,.,.,?
